Measured values: PubChem BioAssay (EPA / NIEHS)
Active and inactive are the calls of the source. Rule for the calls: active = hit-call score of the fitted dose curve at least 0.9, where 1 is the maximum; inactive = score below 0.9.

Experiment: ATG_BRE_CIS: Attagene CIS-FACTORIAL HepG2 Assay for human Bone Morphogenetic Protein (BMP) Response Element (BRE) (AID 2282933)
Conditions: HepG2 BMP response element reporter, Attagene transcription factor profiling; actives raise or lower the signal
Experimental: ATG_CIS is a cell-based, multiplexed-readout assay that uses HepG2, a human liver cell line, with measurements taken at 24 hours after chemical dosing in a 24-well plate.ATG_BRE_CIS is one of 52 assay component(s) measured or calculated from the ATG_CIS assay. It is designed to make measurements of mRNA induction, a form of inducible reporter, as detected with fluorescence intensity signals by Reverse transcription polymerase chain reaction (RT-PCR) and Capillary electrophoresis technology.Data from the assay component ATG_BRE_CIS was analyzed into 1 assay endpoint. This assay endpoint, ATG_BRE_CIS, was analyzed with bidirectional fitting relative to DMSO as the negative control and baseline of activity. Using a type of inducible reporter, measures of mRNA for gain or loss-of-signal activity can be used to understand the reporter gene at the transcription factor-level as they relate to the gene SMAD1. Furthermore, this assay endpoint can be referred to as a primary readout, because this assay has produced multiple assay endpoints where this one serves a reporter gene function. To generalize the intended target to other relatable targets, this assay endpoint is annotated to the dna binding intended target family, where the subfamily is Smad protein.
Human liver HepG2 cells are transiently transfected with multiple reporter transcription units (MRTUs) in 6-well plates using FuGene 6 reagent (Roche; 3 ml FuGene/1 mg DNA). The MRTU constructs are regulated by a cis-regulating element (promoter). […] A major difference between the CIS and TRANS system is that in CIS activities of endogenous TFs are measured, whereas the TRANS assay evaluates changes in activities of exogenous, chimeric NR-Gal4 proteins. […] At the end of 24 hour incubation, total RNA was isolated using TriZol reagent (Invitrogen). The isolated RNA is then reverse-transcribed using oligo(dT) primer and Mo-MLV reverse transcriptase (Invitrogen) with DNAse I (Ambion) treatment for 30 min. The one-tenth of the produced cDNA was amplified by PCR using Taq DNA polymerase (Invitrogen) and two reporter sequence-specific primers. The PCR products were fluorescently labeled by primer extension with 6-arboxyfluorescein (6-FAM) 5'-labeled reporter sequence-specific primer (2 min at 95 C, 20 s at 68 C and 10 min at 72 C) and these products were digested with 5U of HpaI (New England Biolabs) for 2h at 37 C. The fragments were purified using Qiaquick PCR columns (Qiagen), analyzed on an ABI 3130xL genetic analyzer (Applied Biosystems) with peak positions identified by using a set of X-rhodamine (ROX)-labeled MapMarker1000 molecular weight standards (BioVentures). The raw capillary electrophoresis data was processed using Attagraph software (Attagene).

Which outcome does the source give for `CCCC(=O)c1cc(O)c(O)cc1O` here?
Its outcome is “inactive”.

With `CCC(C)CCCC(C)(C)O` (stereo not given) as the molecule, how does the outcome read?
Its outcome is “inactive”.

Which outcome does the source give for `CCCCCNCCCCC` here?
The outcome was “inactive”.

Which outcome does the source give for `Cc1ccc2ccccc2n1` here?
The outcome was “inactive”.

For `C=C(C)C(=O)OCCOC(=O)CC(C)=O`, which outcome is on record?
Its outcome is “inactive”.

With `Clc1nc(C(Cl)(Cl)Cl)c(Cl)c(Cl)c1Cl` as the molecule, how does the outcome read?
The outcome was “inactive”.

Which outcome does the source give for `O=C[C@H](O)[C@H](O)[C@H](O)CO` here?
The outcome was “inactive”.

With `O=c1oc(=O)c2cc3c(=O)oc(=O)c3cc12` as the molecule, how does the outcome read?
Its outcome is “inactive”.

With `COc1ccnc(CS(=O)c2nc3cc(OC(F)F)ccc3[nH]2)c1OC` (stereo not given) as the molecule, how does the outcome read?
Its outcome is “inactive”.

Which outcome does the source give for `OCCN1CCNCC1` here?
Its outcome is “inactive”.

Which outcome does the source give for `CC1(C)[C@H]2CC[C@]1(C)[C@H](O)C2` here?
Its outcome is “inactive”.

Which outcome does the source give for `CCCCO` here?
The outcome was “inactive”.

With `Sc1nc(S)nc(S)n1` as the molecule, how does the outcome read?
The outcome was “inactive”.

With `C=C(C)C(=O)OCc1ccccc1` as the molecule, how does the outcome read?
Its outcome is “inactive”.

With `OCCOc1cccc(OCCO)c1` as the molecule, how does the outcome read?
The outcome was “inactive”.

For `C=C(C)C1CCC(C)CC1O` (stereo not given), which outcome is on record?
Its outcome is “inactive”.

With `Cc1ccc(Nc2ccc(O)c3c2C(=O)c2ccccc2C3=O)cc1` as the molecule, how does the outcome read?
Its outcome is “inactive”.

With `CC(C)=CCC[C@H](C)CC=O` as the molecule, how does the outcome read?
The outcome was “inactive”.

With `O=C(O)C[C@H](O)C[C@H](O)/C=C/c1c(C2CC2)nc2ccccc2c1-c1ccc(F)cc1` as the molecule, how does the outcome read?
The outcome was “inactive”.

With `Nc1ccc(S(N)(=O)=O)cc1` as the molecule, how does the outcome read?
The outcome was “inactive”.

For `CC1=CCC(O)(C(C)C)CC1` (stereo not given), which outcome is on record?
Its outcome is “inactive”.

With `c1ccc2c(c1)c1cccc3ccc4cccc2c4c31` as the molecule, how does the outcome read?
Its outcome is “inactive”.

For `O=S(=O)(O)c1cccc2c(S(=O)(=O)O)cccc12`, which outcome is on record?
The outcome was “inactive”.

Which AC50 does the source give for `Cc1ccc(C(=O)c2cc(O)c(O)c([N+](=O)[O-])c2)cc1` here?
The AC50 was 56 µM (active).

Which outcome does the source give for `OCc1cccnc1` here?
Its outcome is “inactive”.

For `O=C(Oc1ccccc1)c1ccc(O)cc1`, which outcome is on record?
Its outcome is “inactive”.

With `CC1CCC(C(C)(C)O)CC1` (stereo not given) as the molecule, how does the outcome read?
Its outcome is “inactive”.

Which outcome does the source give for `CCC(=O)/C=C/C1C(C)=CCCC1(C)C` (stereo not given) here?
Its outcome is “inactive”.

For `O=C(O)c1cn(C2CC2)c2cc(N3CCNCC3)c(F)cc2c1=O`, which outcome is on record?
Its outcome is “inactive”.

Which outcome does the source give for `CCCCNC(=O)NS(=O)(=O)c1ccc(N)cc1` here?
Its outcome is “inactive”.

With `CCCCCCCCCCC(CO)CCCCCCCC` (stereo not given) as the molecule, how does the outcome read?
Its outcome is “inactive”.

For `CCC/C=C/C=O`, which outcome is on record?
Its outcome is “inactive”.

Which outcome does the source give for `CN1Cc2c(N)cccc2C(c2ccccc2)C1` (stereo not given) here?
The outcome was “inactive”.

For `CCCOCC(C)O` (stereo not given), which outcome is on record?
The outcome was “inactive”.

For `CN(C)c1ccc(O)c2c1C[C@H]1C[C@H]3[C@H](N(C)C)C(=O)C(C(N)=O)=C(O)[C@@]3(O)C(=O)C1=C2O`, which outcome is on record?
The outcome was “inactive”.

For `CC(C)(Oc1ccc(CCNC(=O)c2ccc(Cl)cc2)cc1)C(=O)O`, which outcome is on record?
The outcome was “inactive”.

Which outcome does the source give for `CN(C)CCOCCN(C)C` here?
The outcome was “inactive”.

With `CCCCOCCOCCOCCOCCO` as the molecule, how does the outcome read?
Its outcome is “inactive”.

Which outcome does the source give for `COC(=O)c1ccc(C)cc1` here?
The outcome was “inactive”.

Which outcome does the source give for `CCCCc1ccc(N)cc1` here?
Its outcome is “inactive”.
